According to PubChem BioAssay:
The other results are listed elsewhere or left out. Activity calls are given as the source filed them.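 The calls were made as follows, unless noted: active = mean inhibition above about 50% in the one-dose retest (limit read from the data); inactive = the rest.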

Tests used:
[1] = biological target: Sentrin-specific protease 8 (Homo sapiens) (UniProt Q96LD8); assay: SENP8 protease inhibitors, retest, confirmation, biochemical, luminescence, single concentration (AID 488912;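 active = mean inhibition across replicates above about 50%, limit read from the data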); details: Recombinant SENP8, Z-RLRGG-aminoluciferin luminescence, 60 min; at 12.5 µM; active compounds read high
Chain of Sentrin-specific protease 8 (Homo sapiens) (Q96LD8 whole entry, looked up): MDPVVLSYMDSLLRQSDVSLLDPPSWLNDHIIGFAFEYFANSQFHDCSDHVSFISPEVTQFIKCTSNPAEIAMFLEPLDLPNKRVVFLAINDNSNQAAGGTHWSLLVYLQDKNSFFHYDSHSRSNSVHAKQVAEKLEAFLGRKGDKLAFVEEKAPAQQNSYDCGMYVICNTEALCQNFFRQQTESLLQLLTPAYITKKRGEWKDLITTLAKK

[2] = biological target: Sentrin-specific protease 6 (Homo sapiens) (UniProt Q9GZR1); assay: SENP6 protease inhibitors, confirmation, biochemical, luminescence, single concentration (AID 488915); details: recombinant SENP6, Z-RLRGG-aminoluciferin luminescence; at 12.5 µM; active compounds read high
Chain of Sentrin-specific protease 6 (Homo sapiens) (Q9GZR1 628-1112 limits assumed): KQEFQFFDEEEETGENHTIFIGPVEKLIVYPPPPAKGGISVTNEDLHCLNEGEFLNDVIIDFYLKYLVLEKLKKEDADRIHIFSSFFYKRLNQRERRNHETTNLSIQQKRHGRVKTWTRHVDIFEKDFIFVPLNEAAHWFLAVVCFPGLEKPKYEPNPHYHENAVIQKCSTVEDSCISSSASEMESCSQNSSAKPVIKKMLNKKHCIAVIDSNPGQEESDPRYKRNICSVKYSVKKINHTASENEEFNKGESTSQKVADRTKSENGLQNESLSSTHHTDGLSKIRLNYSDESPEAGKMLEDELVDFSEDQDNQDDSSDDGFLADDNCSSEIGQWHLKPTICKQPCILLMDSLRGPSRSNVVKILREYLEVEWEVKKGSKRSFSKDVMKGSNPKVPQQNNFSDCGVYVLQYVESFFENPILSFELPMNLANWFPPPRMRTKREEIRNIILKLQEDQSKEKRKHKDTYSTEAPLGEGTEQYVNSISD

[3] = biological target: Sentrin-specific protease 7 (Homo sapiens) (UniProt Q9BQF6); assay: SENP7 protease inhibitors, retest, confirmation, biochemical, luminescence, single concentration (AID 488917); details: recombinant SENP7, Z-RLRGG-aminoluciferin luminescence, 40 min; at 12.5 µM; active compounds read high
Chain of Sentrin-specific protease 7 (Homo sapiens) (Q9BQF6 706-1050 limits assumed): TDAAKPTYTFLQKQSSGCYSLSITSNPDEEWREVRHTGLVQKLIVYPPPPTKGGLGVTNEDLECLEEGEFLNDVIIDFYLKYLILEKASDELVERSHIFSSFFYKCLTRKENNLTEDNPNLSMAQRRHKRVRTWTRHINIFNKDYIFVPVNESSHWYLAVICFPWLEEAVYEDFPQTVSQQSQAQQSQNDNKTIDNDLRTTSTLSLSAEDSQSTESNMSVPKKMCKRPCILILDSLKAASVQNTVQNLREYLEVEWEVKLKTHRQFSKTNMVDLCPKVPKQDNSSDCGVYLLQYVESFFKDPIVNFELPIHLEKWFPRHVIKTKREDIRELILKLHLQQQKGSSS

Caspase-3 (Homo sapiens) = Caspase-3 (Homo sapiens) (UniProt P42574); assay: caspase-3 protease inhibitors, confirmation, selectivity assay for SENP inhibitor project, biochemical, single concentration (AID 488918;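 active = mean inhibition above about 50%, limit read from the data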;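 also: plate controls were enzyme with DMSO for no effect and wells without caspase-3 for full effect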); details: purified caspase-3, Z-DEVD-aminoluciferin luminescence, 60 min; at 12.5 µM; active compounds read high
Chain of Caspase-3 (Homo sapiens) (P42574 28-227 limits assumed): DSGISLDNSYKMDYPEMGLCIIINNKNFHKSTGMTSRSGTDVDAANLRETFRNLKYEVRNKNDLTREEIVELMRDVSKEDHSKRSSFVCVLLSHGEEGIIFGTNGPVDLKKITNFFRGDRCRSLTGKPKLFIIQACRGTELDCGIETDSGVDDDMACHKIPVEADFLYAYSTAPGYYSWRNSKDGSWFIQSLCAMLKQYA

[4] = luciferase luminescence interference by compounds, confirmation, artefact control for SENP inhibitor project, biochemical, single concentration, SENP8 reaction pre-completed (AID 488919;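 active = mean inhibition above about 50% when retested at one dose, limit read from the data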;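 also: plate controls were DMSO wells with completed reaction for no effect and substrate without enzyme for full effect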); details: Pre-incubated SENP8/Z-RLRGG-aminoluciferin, at 12.5 µM, active compounds read high

Measured: inhibition

COc1ccc(NC(=O)Nc2cccc3cccnc23)cc1
active: [1] 86.4% | [2] 85.6% | [3] 97.2% | Caspase-3 (Homo sapiens) 70.7% | [4] 78.5%

CC(=O)Oc1ccc2c(=O)oc(-c3ccc([N+](=O)[O-])cc3)nc2c1
inactive: [1] -6.1% | [2] -1.5% | [3] -2.9% | Caspase-3 (Homo sapiens) -2.9% | [4] -4.7%

Cc1cccc(NC(=O)c2ccc3ccccc3n2)n1
active: [1] 76.6% | [2] 76.1% | [3] 93.6% | Caspase-3 (Homo sapiens) 65.2% | [4] 51.2%

Cn1cccc1C(=O)OCC(=O)c1ccc(Br)s1
active: [1] 78.3% | [2] 78.3% | [3] 95.5% | Caspase-3 (Homo sapiens) 77.3% | [4] 54.7%

Oc1cccc2ccc(/C=C/c3ccc(Br)s3)nc12
active: [2] 63.9% | [3] 52.2% | Caspase-3 (Homo sapiens) 59.9%
inactive: [1] 31.2% | [4] 9.6%

O=C(Nc1ccccc1)c1cc2ccccc2[nH]1
inactive: [1] -22.5% | [2] -15.9% | [3] 1.9% | Caspase-3 (Homo sapiens) -4.8% | [4] 8.3%

O=C(Nc1ccc(F)cc1)c1cc2c(s1)CCCC2
active: [1] 93.3% | [2] 93.7% | [3] 101% | Caspase-3 (Homo sapiens) 84% | [4] 84.2%

C=CCNC(=S)N1CCN(CCN=Cc2c(C)[nH]n(-c3ccc([N+](=O)[O-])cc3)c2=O)CC1
inactive: [1] 0.7% | [2] 21.1% | [3] 28% | [4] 16.9%
active: Caspase-3 (Homo sapiens) 56.6%

COc1ccc(C(CC(=O)c2ccccc2)S(=O)(=O)c2ccccc2)cc1 (stereo not given)
inactive: [1] 25% | [2] 33.4% | [3] 30.3% | Caspase-3 (Homo sapiens) 9% | [4] 4.7%

Cc1cccc(-c2noc(-c3ccc(F)cc3)n2)c1
active: [1] 63.5% | [2] 69.8% | [3] 89.5% | Caspase-3 (Homo sapiens) 80.6% | [4] 61.4%

COCCn1nnnc1C(c1cc2ccc(OC)cc2[nH]c1=O)N1CCc2ccccc2C1 (stereo not given)
inactive: [1] 12.6% | [2] 23% | [3] 2.5% | Caspase-3 (Homo sapiens) 1% | [4] -2%

CCOc1ccc(N/C=C/C(=O)c2ccccc2)cc1
inactive: [1] 10.5% | [4] 19.3%
active: [2] 94.9% | [3] 63.3% | Caspase-3 (Homo sapiens) 81.1%

Nc1ccc(-c2nnc(-c3ccccc3)o2)cc1
active: [1] 51.2% | [2] 51.4% | [3] 79.5% | Caspase-3 (Homo sapiens) 65.7%
inactive: [4] 35.7%

O=C(Nc1nnc(SCc2ccccc2)s1)c1ccco1
inactive: [1] 6.7% | [2] 40.5% | [3] 23.6% | [4] 13.1%
active: Caspase-3 (Homo sapiens) 61.1%

Brc1ccc(-c2nnc(-c3ccccc3)o2)o1
active: [2] 50.8% | [3] 80.1% | Caspase-3 (Homo sapiens) 62.9%
inactive: [1] 25.1% | [4] 19.1%

COC(=O)c1sc(NC(=O)c2ccc(OC)cc2OC)nc1C
active: [1] 56.9% | Caspase-3 (Homo sapiens) 66.4%
inactive: [2] 34.4% | [3] 22.1% | [4] -5.6%

Cc1ccc(S(=O)(=O)Nc2nc3ccccc3nc2N2CCc3ccccc3C2)cc1
inactive: [1] -9.3% | [2] -1.3% | [3] -5.2% | Caspase-3 (Homo sapiens) 4.5% | [4] 4.3%

O=c1c(-c2cccc(Cl)c2)c[nH]n1-c1ccccc1
active: [1] 63.9% | [2] 61.4% | [3] 80.8% | Caspase-3 (Homo sapiens) 76.2% | [4] 63.8%

CC(C)CCNC(=O)c1ccc2c(Cl)c3c(nc2c1)CCC3
active: [1] 84.1% | [2] 88.3% | [3] 97.4% | Caspase-3 (Homo sapiens) 57.1% | [4] 52.5%

COC(=O)c1ccc(NCC(=O)c2ccccc2)cc1
active: [2] 97.3% | [3] 103% | Caspase-3 (Homo sapiens) 96% | [4] 60.5%
inactive: [1] 10.5%

c1csc(-c2nc(-c3ccncc3)no2)c1
inactive: [1] 19.7% | [2] 47.2% | [4] 42.1%
active: [3] 83.4% | Caspase-3 (Homo sapiens) 80.4%

N/C(=N\OC(=O)c1ccc2c(c1)OCO2)c1ccc(Br)cc1
inactive: [1] -7.4% | [2] 15.2% | [3] 11.9% | Caspase-3 (Homo sapiens) 17.8% | [4] 3.3%

Fc1ccc(COc2ccc(-c3nnco3)cc2)cc1
inactive: [1] 29%
active: [2] 60.4% | [3] 85.8% | Caspase-3 (Homo sapiens) 67.9% | [4] 65.6%

CCNc1nc(N)nc(Oc2ccc(OCC)nn2)n1
inactive: [1] 6.2% | [2] 8.1% | [3] -2% | Caspase-3 (Homo sapiens) 3.8% | [4] 0.2%

CCc1ccc(NC(=O)C(=O)NNC(=O)c2cccs2)cc1
active: [1] 58.4% | [2] 73.4% | [3] 93.2% | Caspase-3 (Homo sapiens) 89.9%
inactive: [4] 5.2%
